# Target: Eukaryotic translation initiation factor 3 subunit I (UniProt P40217)
# Assay: cross-link between two proteins; cross-linking mass spectrometry
# Chain of Eukaryotic translation initiation factor 3 subunit I (P40217 whole entry): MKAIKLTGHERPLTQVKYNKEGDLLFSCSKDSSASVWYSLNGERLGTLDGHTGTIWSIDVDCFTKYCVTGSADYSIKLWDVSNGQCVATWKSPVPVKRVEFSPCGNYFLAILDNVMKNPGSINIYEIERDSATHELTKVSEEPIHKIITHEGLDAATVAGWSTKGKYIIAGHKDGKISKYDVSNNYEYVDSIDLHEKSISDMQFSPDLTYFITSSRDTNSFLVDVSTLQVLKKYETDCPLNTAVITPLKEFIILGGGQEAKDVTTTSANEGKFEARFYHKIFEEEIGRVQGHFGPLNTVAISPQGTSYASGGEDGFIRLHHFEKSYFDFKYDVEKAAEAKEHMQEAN
# Chain of Eukaryotic translation initiation factor 3 subunit A, P38249 (P38249 whole entry): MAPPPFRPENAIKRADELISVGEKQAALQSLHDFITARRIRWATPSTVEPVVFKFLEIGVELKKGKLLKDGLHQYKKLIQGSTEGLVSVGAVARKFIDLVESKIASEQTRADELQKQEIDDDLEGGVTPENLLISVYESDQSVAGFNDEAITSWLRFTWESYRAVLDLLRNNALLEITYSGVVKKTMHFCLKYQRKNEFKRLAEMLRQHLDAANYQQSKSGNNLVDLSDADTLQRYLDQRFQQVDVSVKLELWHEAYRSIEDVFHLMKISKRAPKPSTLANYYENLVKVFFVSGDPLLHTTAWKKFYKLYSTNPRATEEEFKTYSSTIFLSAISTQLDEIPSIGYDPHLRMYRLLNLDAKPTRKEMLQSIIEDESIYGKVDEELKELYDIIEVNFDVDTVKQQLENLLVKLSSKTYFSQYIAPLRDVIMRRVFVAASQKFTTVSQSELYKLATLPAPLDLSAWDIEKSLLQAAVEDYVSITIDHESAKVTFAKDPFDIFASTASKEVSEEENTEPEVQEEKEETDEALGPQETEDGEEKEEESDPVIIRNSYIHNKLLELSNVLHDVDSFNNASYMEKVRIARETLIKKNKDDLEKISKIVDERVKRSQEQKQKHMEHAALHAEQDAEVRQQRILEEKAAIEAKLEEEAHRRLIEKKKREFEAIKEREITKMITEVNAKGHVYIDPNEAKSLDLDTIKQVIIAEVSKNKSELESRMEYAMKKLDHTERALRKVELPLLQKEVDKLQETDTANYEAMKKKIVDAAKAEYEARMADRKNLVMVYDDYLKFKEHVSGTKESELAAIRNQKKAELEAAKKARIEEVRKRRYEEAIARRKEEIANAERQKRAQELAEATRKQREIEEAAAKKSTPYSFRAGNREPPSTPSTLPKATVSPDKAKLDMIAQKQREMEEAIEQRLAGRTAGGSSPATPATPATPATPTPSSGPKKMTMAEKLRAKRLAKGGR
substance,measurement,value
"Eukaryotic translation initiation factor 3 subunit A, P38249",listed as a hit,yes

# Source: article PMC4151992
